Screening data deposited in PubChem by National Center for Advancing Translational Sciences (NCATS).
An excerpt weighted towards active compounds, which were near 1.1% of everything screened.
gsp antag: qHTS for Antagonists of gsp, the Etiologic Mutation Responsible for Fibrous Dysplasia/McCune-Albright Syndrome: qHTS. Potency, µM (titrated, usually from 76.9 µM), for the others: top-dose activity change, negative = inhibition, hits mostly inhibitors. AID 624288, 2012. gsp-mutant cells, cAMP HTRF, 30 min. hit rate 0.4% among 340,000; calls by dose curve; cell line not stated here;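 also: intracellular cAMP measured with PDE inhibitor Ro 20-1724 present during compound exposure; potency is read from the fitted curve at half-maximal effect; % is scaled to controls: 0 for no effect and ±100 for the full control effect; nearly all actives have a fitted effect of over 65% in size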
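Cells in G418 medium, seeded 16-24 h, 37C; buffer exchange to DPBS + 1 mM CaCl2, 0.5 mM MgCl2, 0.05% BSA; cpds in DMSO + […] (300 uM stock), 30 min 37C; HTRF cAMP detection.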
TRPV1 ag: HTS Assay for Compounds that Act as Agonists of the Vanilloid Receptor 1. Transient receptor potential cation channel subfamily V member 1 (Homo sapiens), Q8NER1. TRPV1-expressing cells, Fluo-8 calcium influx, agonist mode. activation, % at 8.33 µM. hit rate 0.19% among 320,000; in the data active = activation above about 80%; inconclusive = between about 30% and that limit; also: 0% is about no effect
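Cells expressing TRPV1 were dye-loaded with Fluo-8 and read kinetically: 10 s baseline, 3 min after compound (agonist portion), then 2 min after EC20 capsaicin (allosteric enhancer portion). Calcium-bound dye fluorescence at 480/520 nm.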
gsp agonist: qHTS for Agonist of gsp, the Etiologic Mutation Responsible for Fibrous Dysplasia/McCune-Albright Syndrome: qHTS. gsp mutant cells, cAMP HTRF, 30 min. Potency, µM (series often up to 76.9 µM), for the others: top-dose activation (cAMP increase), most hits filed as activators. hit rate 0.13% among 340,000. AID 624287, 2012; active = well fitted activation curve with a large enough effect; inconclusive = small, poorly fitted or top-dose-only effect, or another doubt; inactive = no such curve, though single readings can be large or run the other way; cell line not stated here;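 also: phosphodiesterase inhibitor Ro 20-1724 added with compounds to block cAMP breakdown; potency is read from the fitted curve at half-maximal effect; nearly all actives have a fitted effect of over 60% in size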
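Cells in DMEM/10% FBS with G418 were pretreated with compounds in DMSO plus […] (300 uM stock) for 30 min at 37C. cAMP was measured by HTRF (cAMP-d2 plus anti-cAMP antibody-K) after 30 min at room temperature.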
TRPV1 PAM: HTS Assay for Compounds that Act as Potentiators of the Vanilloid Receptor 1 | TRPV1-expressing cells, Fluo-8 calcium influx, capsaicin EC20 potentiation | potentiation, % at 8.33 µM | hit rate 0.02% among 320,000 | AID 540277, 2011; in the data active = potentiation above about 80%; inconclusive = between about 30% and that limit; also: 0% is about no effect
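Fluo-8 calcium influx in TRPV1-expressing cells, kinetic read (ex 480/em 520 nm). Compound added and read 3 min for agonist activity, followed by capsaicin at EC20 final and 2 min further read for enhancement.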
RXFP1 ag: qHTS Assay for Agonists of the Relaxin Receptor RXFP1. HEK293T-RXFP1 cAMP TR-FRET, 30 min; response scale: percent of porcine relaxin response, buffer zero. hit rate 0.3% among 370,000. AID 2676, 2010. Potency, µM (highest dose often 57.5 µM), for inactives: at the top dose activation, actives largely listed as activators; active = well fitted activation curve with a large enough effect; inconclusive = small, poorly fitted or top-dose-only effect; also: potency is read from the fitted curve at half-maximal effect; % is scaled to controls: 0 for no effect and ±100 for the full control effect; nearly all actives have a fitted effect of over 60% in size
Target sequence (Q9HBX9 whole entry, looked up): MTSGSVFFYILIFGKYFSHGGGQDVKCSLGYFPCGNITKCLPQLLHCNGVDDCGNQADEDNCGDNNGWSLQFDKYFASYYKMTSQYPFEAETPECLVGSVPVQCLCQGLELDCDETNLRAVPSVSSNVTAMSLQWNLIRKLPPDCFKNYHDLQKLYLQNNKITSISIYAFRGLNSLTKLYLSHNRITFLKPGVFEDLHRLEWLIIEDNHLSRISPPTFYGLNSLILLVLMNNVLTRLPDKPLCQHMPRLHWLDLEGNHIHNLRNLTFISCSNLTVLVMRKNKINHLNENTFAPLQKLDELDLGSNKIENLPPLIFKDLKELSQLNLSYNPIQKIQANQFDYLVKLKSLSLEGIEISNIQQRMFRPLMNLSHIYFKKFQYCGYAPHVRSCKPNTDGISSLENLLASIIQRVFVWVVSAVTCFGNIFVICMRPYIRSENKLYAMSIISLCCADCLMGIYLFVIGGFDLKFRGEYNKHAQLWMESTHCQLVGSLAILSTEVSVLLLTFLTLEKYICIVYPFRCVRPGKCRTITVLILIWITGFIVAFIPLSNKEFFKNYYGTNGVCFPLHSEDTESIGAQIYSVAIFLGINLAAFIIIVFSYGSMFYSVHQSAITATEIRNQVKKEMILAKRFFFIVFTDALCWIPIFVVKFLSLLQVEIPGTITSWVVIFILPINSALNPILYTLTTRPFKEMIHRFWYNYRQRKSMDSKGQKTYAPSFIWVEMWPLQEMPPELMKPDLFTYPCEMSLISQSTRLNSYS
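HEK293 cells stably expressing RXFP1, treated 30 min at 37C with compounds plus PDE4 inhibitor Ro 20174; cAMP measured by HTRF TR-FRET. Normalized to buffer and 29 nM porcine relaxin; EC50 by Hill fit.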
RXFP1 antag: qHTS Assay for Antagonists of the Relaxin Receptor RXFP1; HEK293-RXFP1, relaxin-stimulated cAMP HTRF, 30 min; active compounds read low; AID 1259400, 2018; hit rate 0.59% among 350,000; activity change, negative = inhibition, % at 57.5 µM;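 active = activity change of -60% or lower, but not beyond a set lower limit; inconclusive = change between -60% and -40%, or beyond the set limit; inactive = change above -40%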; also: % is scaled to controls: 0 for no effect and ±100 for the full control effect
Numbers without * were called inactive; ? = inconclusive; . = no result shown; [ ] = another dose, or the depositor's remark.

SMILES | gsp antag | TRPV1 ag | gsp agonist | TRPV1 PAM | RXFP1 ag | RXFP1 antag
CCOC(=O)c1cnc2ccc(Cl)cc2c1Nc1ccc(N2CCOCC2)cc1 | . | . | . | . | 2.0% | -11.2
CCS(=O)(=O)Nc1ccc(C2=NN(C(=O)c3ccco3)C(c3cccc(F)c3)C2)cc1 (stereo not given) | 22.4µM* | 3.2 | -17.1% | -15.2 | -0.4% | -20.0
c1nc(NCC2CCCO2)c2[nH]cnc2n1 (stereo not given) | 1.9% | . | -0.4% | . | . | 20.4
CS(=O)(=O)c1ccc2nc(NC(=O)CS(=O)(=O)Cc3ccccc3)sc2c1 | -17.2% | 4.9 | -35.0% | -19.7 | 1.9% | -6.0
CCc1cccc2c(C(=O)COC(=O)[C@@H]3CC(O)CN3S(=O)(=O)c3ccccc3[N+](=O)[O-])c[nH]c12 (stereo not given in full) | -13.2% | . | 9.3% | . | . | -80.0*
O=C(CSc1nnc(-c2ccccc2)o1)c1cccc([N+](=O)[O-])c1 | . | . | . | . | -3.5% | .
O=C(Nc1cccc(S(=O)(=O)C(F)F)c1)c1ccc(Cl)c(S(=O)(=O)N2CCOCC2)c1 | 28.2µM* | 21.1 | 10.8% | -3.0 | 0.8% | -26.2
O=C(/C=C/c1cccc2ccccc12)c1ccncc1 | 7.3% | ? | -34.3% | -13.8 | 0.6% | -71.3*
S=C(NCC1CCCO1)N1CCN(c2nc(-c3ccc(Cl)cc3)cs2)CC1 (stereo not given) | 50.1µM* | 26.1 | 6.4%[15.4 µM] | -2.4 | 0.5% | 3.5
Cc1ccc(C)c(N2CCN(C(=O)c3cc4ccc5cccnc5c4[nH]3)CC2)c1 | . | . | . | . | 3.8% | -32.7
CCOC(=O)CSC1=NC(=O)/C(=C\c2ccc(Cl)cc2)S1 | 31.6µM* | 0.0 | 16.7% | -20.5 | -1.1% | -16.2
NC(=O)c1ccsc1NC(=O)CSc1nnc(Nc2ccccc2)s1 | -28.5% | 17.4 | -22.2% | 19.8 | -1.2% | -8.0
C=C(C)C(=O)Oc1ccc(N=Nc2ccc(C)cc2)ccc1=O | -9.8% | . | -2.2%[15.4 µM] | . | . | -69.9*
NS(=O)(=O)c1ccc(CCNc2ncnc3c2cnn3-c2cccc(Cl)c2)cc1 | . | . | . | . | 3.3% | -84.4*
Cc1ccc(NC(=O)Nc2nnc(-c3ccncc3)s2)cc1C | 44.7µM* | 9.1 | -0.9% | -5.9 | -0.2% | -11.5
CCc1ccc(CN(C)C(=O)CC2C(=O)NCCN2Cc2ccoc2)cc1 (stereo not given) | 4.8% | 1.0 | -0.2% | 1.6 | -1.9% | -6.0
CCOC(=O)c1cc(C)n(CC2CCC(C(=O)Nc3ccc(C)cc3)CC2)c1C (stereo not given) | . | . | . | . | -0.7% | 4.6
COC(=O)c1ccc(/C=C/C(=O)OCC(=O)NCc2cccs2)cc1 | 0.2% | . | -15.1%[15.4 µM] | . | . | -7.0
COC(=O)[C@@H]1[C@@H](C#N)C2(c3ccccc3-c3ccccc32)N(c2ccc(Cl)cc2)N1C#N | 8.6% | 7.0 | 19.8%[15.4 µM] | -7.6 | 0.4% | -72.9*
O=C1CCC(c2ccccc2)c2ccccc21 (stereo not given) | -8.0% | . | -28.7% | . | . | -6.7
COc1cccc(NC(=O)COC(=O)CCn2c(C)csc2=O)c1 | -17.5% | 1.7 | 39.7% | 1.7 | 0.5% | -10.2
Oc1ccc(C=NNC(=S)Nc2ccc(F)cc2)c(O)c1 | -7.5% | . | ? | . | . | -64.4*
O=C(NCC(=O)N1CCN(S(=O)(=O)c2ccccc2)CC1)c1ccc2ccccc2c1 | ? | -1.1 | -29.4% | 2.1 | 2.7% | 4.4
CCCCN(CC)C(=O)CSc1nc2c(sc(=S)n2-c2ccc(OCC)cc2)c(=O)[nH]1 | ? | 0.5 | -13.3% | 1.5 | -0.7% | -0.3
COc1cccc2sc(N(CCCN(C)C)C(=O)c3ccc(S(=O)(=O)N4CCCc5ccccc54)cc3)nc12 | 15.6% | 3.8 | ? | 0.0 | -3.5% | -87.7*
SMILES | gsp antag | TRPV1 ag | gsp agonist | TRPV1 PAM | RXFP1 ag | RXFP1 antag
Nc1nnc(-c2ccc(Cl)c([N+](=O)[O-])c2)s1 | -18.6% | 1.7 | -0.1% | -5.4 | -1.0% | 1.0
COc1ccc(C(=O)NNC(=O)c2ccc(C)cc2)cc1S(=O)(=O)N1CCCC1 | 2.3% | 0.7 | -0.2%[15.4 µM] | -0.2 | 1.1% | -11.9
COc1ccc(NC(=O)c2ccc(Cl)nc2)cc1S(=O)(=O)N1CCCCC1 | 31.6µM* | 4.1 | -1.2%[15.4 µM] | -22.9 | -0.4% | 9.2
O=C(CS(=O)c1ccc(C(F)(F)F)cc1[N+](=O)[O-])Oc1ccccc1 (stereo not given) | 3.6% | -3.2 | -1.2% | 4.5 | 1.1% | 10.3
COc1ccc(N2CC(C(=O)N3CCN(c4ccccc4OC)CC3)CC2=O)cc1 (stereo not given) | 0.5% | 1.0 | 6.7% | -0.1 | 0.2% | 8.1
N#CCCSc1ncnc2c1oc1ccccc12 | 43.8% | 2.7 | -2.4% | -7.4 | 14.1µM* | 10.3
COC(=O)c1ccc(NC(=O)CCNS(=O)(=O)c2cccc3nsnc23)cc1 | . | . | . | . | -1.5% | .
O=C(/C=C/c1cccc2ccccc12)N1CCOCC1 | -6.9% | 91.9* | -12.6%[15.4 µM] | -18.7 | 2.6% | -4.2
CC(C)CC(C)c1cc(N)nc2nc3ccccc3n12 (stereo not given) | -5.2% | 8.9 | -1.6%[15.4 µM] | -6.1 | 3.1% | -61.1*
CC(C)CCn1c(-c2nonc2N)nc2ccccc21 | 28.2µM* | 13.0 | -21.5% | -5.1 | 0.7% | -3.5
CN1CCN(c2cc(N3CCN(C(=O)c4ccco4)CC3)c3c4c(onc24)-c2ccccc2C3=O)CC1 | -23.5% | -0.8 | -34.3% | 2.0 | 1.6% | -20.1
O=P(CCCCCCCCCP(=O)(c1ccccc1)c1ccccc1)(c1ccccc1)c1ccccc1 | 39.8µM* | 0.0 | -25.7% | 13.4 | -0.5% | -72.2*
Cc1c(C(=O)N(C)C)sc2c1c(=O)n(-c1ccc(F)cc1)c(=O)n2Cc1ccccc1C#N | . | . | . | . | 2.6% | 4.3
O=C(Cn1[nH]c(=O)c2ccccc2c1=O)OCC(=O)c1ccc(Br)cc1 | -15.3% | -5.6 | -10.1%[15.4 µM] | -3.6 | 0.9% | -76.0*
COC(=O)c1cc(C(=O)OCC(=O)c2ccc3c(c2)NC(=O)CO3)cc([N+](=O)[O-])c1 | -4.3% | -1.2 | 9.0% | 3.1 | 0.5% | 5.0
CCCCOc1ccc(N(CC(=O)NC(C)(C)CC)C(=O)CCC(=O)Nc2ccccn2)cc1 | -5.3% | 4.6 | 1.9%[15.4 µM] | -3.5 | -0.3% | -28.1
CC(=O)c1ccc(-c2ccc(C(=O)N3CCN(c4ccc(F)cc4)CC3)o2)cc1 | 28.2µM* | 9.9 | -0.4% | -5.0 | 2.1% | -4.6
